PNC inhibitor: inhibitors of perinucleolar compartment assembly | 140,000 tested, 3.1% active | PC3M PTB-GFP, PNC prevalence imaging, 16 h; active compounds read low | AID 2417 | activity change (PNC), negative = inhibition, % at 10 µM;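 active means readout at or below -70, meaning at least 70% loss of cells showing the perinucleolar compartment, a nuclear body marking cancer cells; inconclusive means readout between -30 and a set limit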
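Read-out is percentage of cells bearing a perinucleolar compartment, from automated 20x imaging of fixed, Hoechst-stained PC3M PTB-GFP cells. Cells were seeded 4 h, then exposed 16 h to compound (23 nl of library stock) in duplicate plates.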
LMNA splice mod: LMNA splicing modulation; HeLa LMNA splicing GFP/RFP minigene ratio, 48 h; Potency, µM (doses to about 46.1 µM), hits mostly inhibitors; 200,000 tested, 0.01% active; active means well fitted inhibition curve with a large enough effect in the signal ratio, with a control signal flat, not every such curve was filed as active; inconclusive means small, poorly fitted or top-dose-only effect, or effect the other way, or a change in a side signal; the % refers to the signal ratio
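Read-out is the ratio of GFP to DsRed2 object intensity, acquired by 488 nm laser-scanning cytometry on HeLa lamin A-EGFP minigene reporter cells. Compound incubation 48 hrs at 37 °C in Opti-MEM with 2% FBS; DMSO 0.5% final.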
IMPase inh: IMPase inhibition in cells | P97697 | CHO-M1 cells, IP1 accumulation, HTRF TR-FRET ratio | inhibition (IP1 accumulation), % at 46.1 µM | 120,000 tested, under 10 active | AID 901; active means well fitted curve in the direction sought with a large enough effect in the signal ratio, not every such curve was filed as active; inconclusive means small, poorly fitted or top-dose-only effect, or a change in a side signal; inactive means no such curve, though single readings can be large or run the other way; the % refers to the signal ratio;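 further: cells stimulated with carbachol in lithium chloride buffer; higher means more IMPase inhibition seen as more IP1 and lower FRET ratio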
Target sequence (P97697 whole entry, looked up): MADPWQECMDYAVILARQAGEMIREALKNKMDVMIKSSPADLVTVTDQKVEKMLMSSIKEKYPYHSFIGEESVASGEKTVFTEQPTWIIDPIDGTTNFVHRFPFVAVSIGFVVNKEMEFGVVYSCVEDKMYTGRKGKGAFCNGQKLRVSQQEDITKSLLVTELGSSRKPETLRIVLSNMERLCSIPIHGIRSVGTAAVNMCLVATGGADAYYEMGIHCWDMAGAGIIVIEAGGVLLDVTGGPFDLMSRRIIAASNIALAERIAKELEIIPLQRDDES
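Seeded CHO-M1 cells were dosed with compound at up to 46 uM, stimulated with carbachol for 30 min, then lysed in IP-One detection reagents. Higher IP1 lowers the TR-FRET signal.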
Numbers stand for hits; n = inactive; u = inconclusive; x = not tested or not shown; [ ] = dose if it differs, or a comment. This is one part of a sample in which hits are shown more often than they occur.

SMILES	PNC inhibitor	LMNA splice mod	IMPase inh
Cc1cc(NS(=O)(=O)Cc2ccccc2)cc(C)c1OCC(=O)N1CCOCC1	-95.7	n	n
CCN(c1ccc(OC)cc1)S(=O)(=O)c1nnc(NC(=O)c2ccccc2C)s1	x	n	x
CCOC(=O)N1CCN(C(=O)CN(C2CCCCC2)S(=O)(=O)c2c(C)cc(C)cc2C)CC1	n	n	n
COc1cccc(C(=O)Nc2cc(-c3cn4cccnc4n3)ccc2C)c1OC	x	n	x
Cc1ccc2oc(=O)n(CCCOc3ccc(Cl)cc3)c2c1	x	x	n
CS(=O)(=O)Nc1cccc(-c2cncnc2-n2ccnc2)c1	x	n	x
Cc1cc(=O)n2nc(N3CCCC(C(=O)N4CCN(c5ccccc5)CC4)C3)sc2n1 (stereo not given)	-117	n	n
Cc1cc(-c2ccc([N+](=O)[O-])cc2)nc2ccccc12	x	n	x
O=C(CC1N=C2c3ccccc3N=C(SCc3ccc(F)cc3)N2C1=O)NC1CCCCC1 (stereo not given)	x	n	x
CC(NC(=O)CSc1nnc(-c2cc3cc(Cl)ccc3o2)n1C)c1ccccc1 (stereo not given)	-119	u	n
O=C(/C=C/c1ccccc1)N1CCN(c2ccc([N+](=O)[O-])c(N3CCOCC3)c2)CC1	n	u	n
CCOC(=O)C1CCN(C(=O)c2ccc3c(c2)N=C(CC)c2cc(C)ccc2S3)CC1	x	x	n
O=C(NCc1cccnc1)C1CC(=O)N(C2CCCCC2)C1 (stereo not given)	n	n	n
CCN(CC)CC#CC(C)OCOCC#CCOC (stereo not given)	n	n	n
CSc1ccccc1OC1CCN(Cc2ccccc2)CC1	-109	u	x
O=C1Nc2ccc(Br)cc2C1(O)Cc1ccccn1 (stereo not given)	-114	n	n
O=C(CSc1nc2cccnc2n1Cc1ccccc1)NCc1ccco1	n	n	n
CCOc1ccc2nc(SCC(=O)NC(=O)C(C)C)sc2c1	x	n	x
CC1(C)Cc2nc3sc4c(SCC(=O)NCc5ccccc5)ncnc4c3cc2CO1	-112	n	n
CCC1SC(N)=NC1=O (stereo not given)	-90	n	n
CC(C)Cn1c(-c2csc3ccccc23)n[nH]c1=S	u	u	n
CCOC(=O)C1=C(C)NC(=O)NC1/C(C)=C/c1ccccc1 (stereo not given)	n	n	n
CC(=O)CCc1ccc(OC(=O)c2cccnc2)cc1	-100	n	n
CC1CCCN(C(=O)CCCn2c(=S)[nH]c3ccccc3c2=O)C1 (stereo not given)	u	n	n
O=C1/C(=C/c2ccco2)CCc2ccccc21	n	n	x
SMILES	PNC inhibitor	LMNA splice mod	IMPase inh
CCOc1ccc(-n2nc(C(=O)N3CCN(CC)CC3)c3ccccc3c2=O)cc1	-85.6	n	n
Cc1cc(C(=O)N/N=C2\CCCc3ccccc32)c(C)o1	-113.4	n	x
COc1cc(SC)ccc1C(=O)Nc1nccs1	x	n	x
COc1ccc(-c2nc3c4ccccc4n(CC(=O)N4CCN(c5ccccc5OC)CC4)c(=O)n3n2)cc1	x	n	x
CNC(=O)Nc1cccc(NC(=O)NC)n1	n	n	n
COc1cc(/C=N/NS(=O)(=O)c2ccc3ccccc3c2)ccc1OCCN1CCOCC1	n	u	x
Cc1ccc(CSCc2ccc(C(=O)NCCc3ccc(Cl)cc3)o2)cc1	x	n	x
CNC(=S)N1CCN(c2ccc(Cl)c(Cl)c2)CC1	x	n	x
CC1CCC(NC(=O)Cn2c(=O)[nH]c3ccsc3c2=O)CC1 (stereo not given)	n	n	n
Cc1cccc(Oc2nc(CN3CCOCC3)nc3sc4c(c23)CCCC4)c1	-104	n	x
O=C(NCC1CCCO1)c1ccc(S(=O)(=O)N2CCC(c3nc4ccc(Cl)cc4[nH]3)CC2)cc1 (stereo not given)	-100	u	n
Nc1cc(=O)[nH]c(=S)n1-c1ccccc1	n	n	n
CCn1cc(C(=O)Nc2ccc(F)c(F)c2)cn1	n	n	x
O=C(CN1CCN(S(=O)(=O)c2ccccc2F)CC1)Nc1ccccc1C(=O)c1ccccc1	x	n	x
Cc1cc(C)cc(NC(=O)c2cn3c4c(ccc(Cl)c4c2=O)OC(C)C3)c1 (stereo not given)	x	n	x
Cc1cc(C)n(/N=C/c2cccs2)c(=O)c1C#N	-98	n	x
CCOC(=O)c1[nH]c(C)c(C)c1C	n	n	n
Cc1sc2nc(SCC(=O)NCc3ccco3)n(-c3ccccc3)c(=O)c2c1C	-84	n	n
Cc1ccc(CNS(=O)(=O)NCc2ccccc2)cc1	n	n	n
O=C(NCC1CCCO1)C1CCC(=O)N1CCc1ccccc1 (stereo not given)	-102.1	n[0.0737 µM]	n
CCOC(=O)c1oc2cccc(O)c2c1C	n	n	n
CCCc1noc2c1/C(=N\O)CC(CC(C)SCC)C2 (stereo not given)	u	u	n
O=C(c1ccc(Cl)cc1)c1nnc(-c2ccncc2)o1	-82	u	n
CCc1nn2c(=O)c(S(=O)(=O)Nc3ccc(OC)c(Cl)c3)c(C)nc2s1	x	x	n
CCOc1ccc(-n2nc(C(=O)NCCOC)c3ccccc3c2=O)cc1	n	n	n
SMILES	PNC inhibitor	LMNA splice mod	IMPase inh
Cc1c(NC(=O)C2CCCO2)cccc1[N+](=O)[O-] (stereo not given)	-85	n	n
CCC(NC(=O)CCc1ccccc1)c1ccccc1 (stereo not given)	x	n	x
Cc1cccc(N(CC(=O)Nc2ccc(CC#N)cc2)S(C)(=O)=O)c1	-84	n	n
CCOc1ccc2c(c1)OC(c1ccccc1)(C(F)(F)F)NC2=O (stereo not given)	n	n	x
CC(C)Cn1c2c(c(O)c(C(=O)Nc3ccc(F)cc3)c1=O)CCCC2	n	n	n
O=C(NCC1CCCO1)c1ccccc1 (stereo not given)	n	n	n
CCCOc1c(Br)cc(C2C3=C(CCCC3=O)N(C)C3=C2C(=O)CCC3)cc1OC	-98	n	x
COc1cc(C)ccc1OCCOc1cc(C)ccc1Cl	n	n	n
COc1cccc(N/C(SCc2ccccc2C)=C(/C#N)C(=O)NCc2cccs2)c1	n	n	n
O=C(Oc1ccccc1C(=O)N1CCOCC1)c1ccccc1	n	n	n
CCNc1nc(NCC)nc(SCCOc2ccc(C)cc2)n1	-113	u	x
O=C1C2CCCN2C(c2ccccc2)N1c1ccc(F)cc1 (stereo not given)	n	n	n
O=C1CCCN1c1ccc(S(=O)(=O)Oc2cccc(Cl)c2)cc1[N+](=O)[O-]	-106	n	n
COc1ccc(C2C(=O)N(C3CCCCC3)CC(=O)N2CCc2ccc(OC)c(OC)c2)cc1 (stereo not given)	x	n	x
CCCCNS(=O)(=O)c1ccc2nc(SCC(=O)Nc3cccc(F)c3)[nH]c2c1	-98	u	x
COC(=O)C1CC(=O)c2ccsc2C1 (stereo not given)	-109	n	x
CC(C)CN1CC(C(=O)O)CC1=O (stereo not given)	x	n	x
CN(C)S(=O)(=O)N(CC(=O)Nc1ccc(Br)cc1F)c1ccccc1	x	x	n
CC(=O)c1cc2c(cc1N/C(=N/S(=O)(=O)c1ccc(Br)cc1)c1ccccc1)OCO2	x	n	x

Screening results (PubChem)
